Hit rate of the full screen: of about 350,000 compounds, about 1,600 (0.46%) were called active. This is one part of a sample in which actives are shown more often than they occur. Unmarked numbers belong to inactive results.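 How the source made its calls: active means activation of at least 50%, plus an integration ratio under a set limit after plate pattern correction; inactive means the rest.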

For the assay, the system named is CRF-binding protein / CRF receptor 2 complex (human). In words: activators of CRF-R2 with CRF-BP – cell-based, HEK293, calcium dye fluorescence, uHTS, primary screen (AID 588473).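 Further: plate controls were neutral control wells without compound for no effect and CRF at EC100 for full effect.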 To be noted: calcium dye fluorescence (FLIPR), at 13.2 µM, stronger effect = higher value.
As for `COc1ccc(C2NCc3ccc4c(c3-n3cccc32)OCO4)cc1OC` (stereo not given), the activation is -1.07%. As to `COC(=O)C1=C(c2ccc(C(C)=O)cc2)C[C@@H]2CC[C@H]1N2C(=O)NCCNC(C)=O`, the activation is -2% [percent of saturating CRF peptide response]. The same measure for `Cn1c(O)c(C=NCCCC(=O)O)c(=O)n(C)c1=O`: 3.61%; for `O=C(c1cc(S(=O)(=O)N2CCOCC2)ccc1F)N1CCC2(CC1)OCCO2`: 2.62%; for `Cc1nc2ccccn2c1P(=S)(N1CCCCC1)N1CCCCC1`: 63.2% (active). As for `COC(=O)N(c1ccc(OC)cc1)P1(=S)OCCC(C)O1` (stereo not given), the figure is -2.1%; as for `CCOP(=S)(OCC)C(O)CCCCCn1c(=O)c(F)cn(C2CCCO2)c1=O` (stereo not given), -3.57%.

For `COc1cccc(N2C(=O)NC(=O)/C(=C\c3cn(C)c4ccccc34)C2=O)c1`, the activation was 113% (active). For `CN1CCN(Cc2ccc(OC(F)(F)F)cc2)CC1`, the activation is -0.02%.

Turning to `CCCCC(=O)N/N=C/c1c(O)n(CCC2=CCCCC2)c(=O)[nH]c1=O`, the activation was 0.08%.

Consider `CCCCCn1c(=O)c(C(=O)NCc2ccccc2)c(O)c2ccccc21`, for which the activation is 4.58%. The same measure for `COc1ccc(N2C(=O)/C(=C/c3ccco3)C(=O)NC2=S)cc1`: 4.87%; for `COc1cccc(N2C(=O)NC(=O)/C(=C\c3ccc([N+](=O)[O-])s3)C2=O)c1`: 4.02%. As for `CCCCC(=O)N/N=C/c1c(O)n(CC)c(=S)n(CC)c1=O`, the figure is 89% (active); as for `c1ccc(C(CN2CCCCC2)c2ccccc2)cc1`, -0.78% [percent of saturating CRF peptide response].

(Values after PubChem BioAssay AID588473 (Sanford-Burnham Center for Chemical Genomics, 2011).)
